Test results as given in PubChem BioAssay AID1220 (Sanford-Burnham Center for Chemical Genomics, 2008).
The whole screen tested about 190,000 compounds, of which about 1,300 (0.68%) were called active. Rule as the data show it: active = inhibition above about 50%; inactive = the rest. Only a selection was taken, and actives are over-represented in it overall.

Each molecule was assayed against Mannose-6-phosphate isomerase (Homo sapiens) (UniProt P34949) (assay: human PMI inhibitors, high substrate, primary screen, biochemical, fluorescence intensity, high mannose 6-phosphate (AID 1220)). Conditions: recombinant PMI enzyme, coupled fluorescence intensity; at 20 µM; stronger effect = higher value.
Sequence of Mannose-6-phosphate isomerase (Homo sapiens) (P34949 whole entry, looked up): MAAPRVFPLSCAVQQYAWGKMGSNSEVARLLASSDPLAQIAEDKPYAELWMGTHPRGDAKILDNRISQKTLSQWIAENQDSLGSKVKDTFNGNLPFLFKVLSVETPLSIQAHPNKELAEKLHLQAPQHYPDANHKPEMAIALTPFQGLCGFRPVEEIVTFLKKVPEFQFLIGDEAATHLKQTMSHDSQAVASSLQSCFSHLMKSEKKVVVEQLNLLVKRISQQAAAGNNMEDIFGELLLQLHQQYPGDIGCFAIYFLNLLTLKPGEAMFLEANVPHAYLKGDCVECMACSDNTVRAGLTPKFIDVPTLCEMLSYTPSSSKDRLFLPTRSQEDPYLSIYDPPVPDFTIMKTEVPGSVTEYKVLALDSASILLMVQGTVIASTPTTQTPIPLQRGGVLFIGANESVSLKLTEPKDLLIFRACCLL

| SMILES | inhibition |
| --- | --- |
| O=S(=O)(NCCNc1ncc(C(F)(F)F)cc1Cl)C(F)(F)F | 6.3% (inactive) |
| O=C1CC(NCc2ccc3c(c2)OCO3)C(=O)N1CCc1ccccc1 (stereo not drawn) | 1% (inactive) |
| O=C(Cn1cnc2ccccc2c1=O)NCc1cccs1 | 36.2% (inactive) |
| c1ccc(-c2cc3nccc(-c4ccccn4)n3n2)cc1 | 61.5% (active) |
| O=[N+]([O-])c1ccc(/C=N/N=C/c2ccc([N+](=O)[O-])o2)o1 | 24.5% (inactive) |
| Cc1nn(-c2ccccc2)c2c1C1(C(=O)N(C)c3ccccc31)C(C#N)=C(N)O2 (stereo not drawn) | 21.9% (inactive) |
| NC(=S)Nc1cccc2cc3ccccc3cc12 | -9% (inactive) |
| C=CCSc1nnc(NC(=O)CSc2nc3ccccc3[nH]2)s1 | 4.3% (inactive) |
| Cc1cc(N)ccc1N1CCCC1 | 25.9% (inactive) |
| COc1cc(/C=C(\C#N)c2nc3ccccc3[nH]2)c([N+](=O)[O-])cc1OCc1ccccc1 | 66.5% (active) |
| C#Cc1ccc([C@@H]2C=C(C(=O)O)O[C@H](OCc3ccc(CO)cc3)C2)cc1 | 0.7% (inactive) |
| COc1ccc2c(c1)[nH]c1c(=O)n(Cc3ccco3)cnc12 | 20.7% (inactive) |
| Cc1ccc(C)c(N2CCN(CCCNC(=O)Cn3cccc3C(=O)c3ccccc3)CC2)c1 | -7.6% (inactive) |
| COc1ccccc1NCC(=O)N/N=C(\C)c1ccc(Br)s1 | 11.6% (inactive) |
| O=C(N/N=C/C=C\c1ccccc1[N+](=O)[O-])c1ccccn1 | 13.1% (inactive) |
| CCOc1cc(N2CCOCC2)c(OCC)cc1NC(=O)c1ccco1 | 25.1% (inactive) |
| CNS(=O)(=O)c1ccc(NC(=S)Nc2ccc3c(c2)OCO3)cc1 | 55.7% (active) |
| COc1c(Cl)cc(C(=O)Nc2ccccc2C(=O)O)cc1Cl | 0.7% (inactive) |
| Cc1nc2c3cc(F)ccc3n(Cc3ccccc3)c2s1 | 32.5% (inactive) |
| CC(C)N1CC=C2C(C#N)=C(N)C(C#N)(C#N)C(c3ccccc3)C2C1 (stereo not drawn) | 20.5% (inactive) |
| CCCNC(=O)/C=C/c1ccc(S(=O)(=O)Nc2ccccc2OC)cc1 | -3.6% (inactive) |
| CC(C)CCNC(=O)C(c1ccc(O)cc1)N(C(=O)C1COc2ccccc2O1)c1cccc(O)c1 (stereo not drawn) | 60.7% (active) |
| COc1ccc(CCC(=O)N2c3ccccc3CC2C)cc1 (stereo not drawn) | 14.3% (inactive) |
| CCn1c(COc2ccccc2)nnc1SCC(=O)Nc1cc(C)ccc1OC | 8.3% (inactive) |
| CCOC(=O)C1=C(c2ccccc2)Nc2ncnn2C1c1cc(OC)ccc1OC (stereo not drawn) | 7.8% (inactive) |

| SMILES | inhibition |
| --- | --- |
| CN(c1ccccc1)S(=O)(=O)c1cccc(C(=O)OCC(=O)NCCCN2CCCC2=O)c1 | -7.4% (inactive) |
| CCOC(=O)C(NC(=O)Nc1ccc(O)cc1)(c1ccccc1)C(F)(F)F (stereo not drawn) | 50.4% (active) |
| N#Cc1cc([N+](=O)[O-])ccc1N1CCN(c2ccccc2O)CC1 | 10.8% (inactive) |
| CCCCn1c(NC(=O)c2ccccc2Cl)c(C#N)c2nc3ccccc3nc21 | 53.7% (active) |
| Cc1c(C(=O)Oc2cccc3cccnc23)oc2ccccc12 | 50% (active) |
| O=C1CCCC/C1=C\Nc1ccc(O)cc1 | 25% (inactive) |
| CCOc1ccc(Br)cc1/C=N/O | 16.4% (inactive) |
| Nc1ccc2nc(C(F)(F)F)[nH]c2c1 | 37% (inactive) |
| Cc1ccc(/C=C/C(=O)Nc2ccc(N(C)C)cc2)o1 | 27.9% (inactive) |
| C/C(=N\NC(=O)CNc1cccc(C)c1)c1ccc(Br)s1 | 14.6% (inactive) |
| CC(=O)Nc1ccc(NS(=O)(=O)c2cc(C)sc2C)cc1 | 61.6% (active) |
| N#C/C(=C\c1ccc(-c2ccccc2[N+](=O)[O-])o1)C(=O)Nc1nc(-c2cccs2)cs1 | 53.1% (active) |
| CCOC(=O)CC(NS(=O)(=O)c1ccc(OC)c(C)c1)c1cccc([N+](=O)[O-])c1 (stereo not drawn) | 12.1% (inactive) |
| Nc1cc(-c2cccc(Br)c2)nn1Cc1ccccc1 | 11.2% (inactive) |
| CC(C)(C)C(=O)NC(Nc1cccc2cccnc12)C(Cl)(Cl)Cl (stereo not drawn) | 60.1% (active) |
| CC1CCC(C(C)C)C(OC(=O)COC(=O)c2ccc(N)cc2)C1 (stereo not drawn) | 16.2% (inactive) |
| CCOC(=O)c1c(C)c(C(=O)NCc2cccnc2)c(C)n1C | -0.6% (inactive) |
| CC(/C=N\NC(=O)CN1CCN(Cc2ccccc2)CC1)=C\c1ccco1 | 9.7% (inactive) |
| CC(C)(C)c1ccc(NC(=O)CNC2CCCc3ccccc32)cc1 (stereo not drawn) | -3.2% (inactive) |
| CC(C)CC(=O)Nc1ccc2nn(-c3ccccc3)nc2c1 | 26.4% (inactive) |
| CCN1C(=O)/C(=C/c2ccc(C)o2)N(C)C1=S | 28% (inactive) |
| CCNc1cc(N2CCCC2)ccc1[N+](=O)[O-] | 32.8% (inactive) |
| COC(=O)c1ccncc1N | 8.9% (inactive) |
| Cn1cc(C=O)c2ccccc21 | 8.2% (inactive) |
| O=C(N/C(=C/c1cccs1)c1nc2ccccc2[nH]1)c1ccccc1 | -4.7% (inactive) |

| SMILES | inhibition |
| --- | --- |
| Cc1ccc(NC(=O)C2CCCN2C(=O)NC2CCCCC2)cc1 (stereo not drawn) | 7.7% (inactive) |
| COc1ccc(/C=C/C2=NC(=C\N(C)C)/C(=O)O2)cc1 | 5.3% (inactive) |
| CCCc1ccc(-c2cc(N)n[nH]2)cc1 | -0.8% (inactive) |
| CCn1cc(C(=O)N2CCn3c(nc4ccccc43)C2)c(=O)c2ccc(C)nc21 | -2% (inactive) |
| O=C(CNS(=O)(=O)c1ccccc1F)Nc1ccc(N2CCOCC2)cc1 | 1% (inactive) |
| Nc1c(C(=O)NCC2CCCO2)c2nc3ccccc3nc2n1-c1ccccc1 (stereo not drawn) | 60.3% (active) |
| COc1cc(CN2CCN(S(=O)(=O)c3ccc(NC(C)=O)cc3)CC2)cc(OC)c1O | 50.8% (active) |
| O=C(CNC(=O)C1COc2ccccc2O1)N/N=C\c1cccc(O)c1 (stereo not drawn) | -10.8% (inactive) |
| COc1cccc(C2=NOC(C(=O)NC3CCCCC3)C2)c1 (stereo not drawn) | 53.2% (active) |
| O=C(O)CCn1c2c(c3ccccc31)CCCC2 | 8.9% (inactive) |
| Cc1ccc(S(=O)(=O)c2nc(-c3ccco3)oc2SCC(=O)NCC2CCCO2)cc1 (stereo not drawn) | 18.4% (inactive) |
| CCOc1cc(NC(=S)Nc2ccccc2)c(OCC)cc1NC(=O)c1ccc(OC)cc1 | 56.8% (active) |
| Nc1c(C(=O)NCc2ccccc2)c2nc3ccccc3nc2n1CCCN1CCOCC1 | 49% (inactive) |
| CSc1ccc(C2NC(=O)c3c(sc4c3CCN(C)C4)N2)cc1 (stereo not drawn) | 17% (inactive) |
| COC(=O)COc1ccc(S(=O)(=O)N2CCN(c3ccccc3)CC2)cc1 | -8.3% (inactive) |
| Cc1ccc(N(C(=O)Cn2nnc(-c3ccccc3)n2)C(C(=O)NC2CCCCC2)c2ccccn2)cc1C (stereo not drawn) | 6.5% (inactive) |
| CC(CCc1ccccc1)NC(=O)CN1CCc2ccccc2C1 (stereo not drawn) | 3.9% (inactive) |
| O=C1C(Nc2ccccc2)=C/C(=N/S(=O)(=O)c2cccs2)c2ccccc21 | 40.7% (inactive) |
| O=C(CSc1nnc(-c2ccc(Cl)s2)o1)N1CCOCC1 | 30.1% (inactive) |
| Brc1ccc(/C=N/Nc2ccccn2)cc1 | -7.7% (inactive) |
| O=S(=O)(NC1CCCCC1Sc1ncccn1)c1ccc(Cl)cc1 (stereo not drawn) | -26% (inactive) |
| N#C/C(=C/c1ccc(-c2ccccc2[N+](=O)[O-])o1)C(N)=O | 51.9% (active) |
| CCOC(=O)c1sc2nc(CC(=O)OC)nc(N(C)CCc3ccccn3)c2c1C | -1.1% (inactive) |
| CCN(Cc1ccccc1)C(=O)CSc1nc(C)cc(C)c1C#N | 5.3% (inactive) |
| CCN(CC)c1ncnc2sc(C(=O)N3CCN(c4ccccc4)CC3)c(C)c12 | 6.5% (inactive) |

| SMILES | inhibition |
| --- | --- |
| Cc1nn(-c2ccccc2)c(Cl)c1C1C(C#N)=C(N)Oc2c1c(C)nn2-c1ccccc1 (stereo not drawn) | 9% (inactive) |
| CN(Cc1ccccc1)CC(O)COc1ccc(CNCCc2ccncc2)cc1 (stereo not drawn) | -5.6% (inactive) |
| Cc1nn(-c2cccc(Cl)c2)c(Cl)c1/C=N/NC(=O)c1cccnc1 | 55.5% (active) |
| Cc1ccccc1-n1c(=O)cc(N2CCC3(CC2)OCCO3)[nH]c1=O | 7% (inactive) |
| C=CCOc1c(Br)cc(CNc2ccc(NC(=O)C(C)C)cc2)cc1OCC | 22.7% (inactive) |
| CCn1ncc(NC(=S)NCCc2ccccc2)c1C(N)=O | 5.4% (inactive) |
| CCOC(=O)N1CCN(c2c(NCC3CCN(Cc4cccc(C)c4)CC3)c(=O)c2=O)CC1 | 8.2% (inactive) |
| CC(C)CCC(C)N=Cc1c(O)n(Cc2ccccc2)c(=O)c2ccccc12 (stereo not drawn) | 6.3% (inactive) |
| O=C(NC1=NCCS1)c1ccccc1OCc1ccc(F)cc1 | 1.4% (inactive) |
| COC(=O)Cc1c(C)c2ccc(OCC(=O)N(C)C)cc2oc1=O | -8.1% (inactive) |
| COc1ccc(C(=O)/C=C2\NCC3c4ccccc4CCN3C2=O)cc1 (stereo not drawn) | -140% (inactive) |
| CCn1ncc(NC(=S)Nc2ccc3c(c2)OCO3)c1C(N)=O | 57.3% (active) |
| Cc1ccc(/C=C2/C(=O)N(c3ccccc3)C(=S)N2C)o1 | 52.2% (active) |
| CC(=O)N(C)C1=C(O)c2ccccc2C(=O)C1=O | 19.6% (inactive) |
| COc1ccc(Br)cc1C1CC(=O)N2CN(Cc3ccccc3)CSC2=C1C#N (stereo not drawn) | 55.7% (active) |
| COc1cc(OC)c(C2CC(=O)N3CN(c4ccccc4C)CSC3=C2C#N)cc1OC (stereo not drawn) | -1.4% (inactive) |
| CCCCn1c2nc3ccccc3nc2c2c(=O)n(C(C)CC)cnc21 (stereo not drawn) | 53.2% (active) |
| COc1ccccc1NC(=S)NCc1ccco1 | -7.4% (inactive) |
| COc1cc(/C=C2\CC/C(=C\c3cc(OC)c(OC)c(OC)c3)C2=O)cc(OC)c1OC | 11.2% (inactive) |
| C#CCNC(=O)C1=C[C@H](c2csc3ccccc23)C[C@H](OCCCCO)O1 | 30.3% (inactive) |
| COc1cc2nc(CN3CCC(Cc4ccccc4)CC3)[nH]c(=O)c2cc1OC | -12.9% (inactive) |
| CCc1nnc(N/N=C/c2ccc(-c3ccc([N+](=O)[O-])cc3)o2)n1N | 41.3% (inactive) |
| Clc1ccc(CNc2ccccc2NCc2ccc(Cl)nc2)cn1 | 53.8% (active) |
